The list is not random: actives were taken first. Their share in the collection is about 7.1%.
M1 ag: activates the M1 muscarinic receptor. CHO-M1 cells, Fluo-4 calcium fluorescence, agonist mode; stronger effect = higher value. B-score at 10 µM. 64,000 tested, 3% active;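 active means fluorescence rise, raw or as B-score row- and column-corrected plate score, outside the 99.7% band of its plate's samples, either direction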
Cav32 inh: blocks human Cav3.2 T-type calcium channel | AID 449739 | 100,000 tested, 4% active | B-score at 10 µM | Cav3.2-expressing cells, Fluo-4 calcium fluorescence FDSS; stronger effect = lower value;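 active means single-dose well whose peak fluorescence ratio is a statistical outlier from its plate by either plate-standardised score or position-corrected B-score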
M1 antag: blocks the rat M1 muscarinic receptor response to acetylcholine | B-score at 10 µM | CHO-M1 cells, Fluo-4 calcium, ACh EC80 antagonist mode; stronger effect = lower value | 64,000 tested, 3.4% active;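 active means calcium fluorescence response, raw or row-and-column corrected B-score, differing from the plate sample mean either way at a set confidence level, mostly lower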
PTK2B oligo ant: antagonists of human Pyk2 oligomerization. Q293 cells, Pyk2 FERM NanoBiT luminescence; stronger effect = lower value. 99,000 tested, 0.83% active. Q14289. z-score (the deposit names both 25 µM and 10 µM);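 active means Z-score of -3 or lower, scaled per plate to the spread of control and sample wells; inactive means z-score above -3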;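 further: negative z-score means lost luminescence so less FERM oligomerization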
* hit, by the source's call; · = no result shown.

SMILES	M1 ag	Cav32 inh	M1 antag	PTK2B oligo ant
CCOC(=O)Cc1csc(NC(=O)c2cccs2)n1	-1.7	-5.4*	-0.35	1
CCC(=O)c1ccc(OCC(O)CN2CCN(C(c3ccccc3)c3ccccc3)CC2)cc1 (centres undefined)	·	-2.7	·	-1.4
CC1(C)Cc2c(sc3c2c(=N)n(Cc2ccco2)c(=O)n3CC(=O)Nc2cccc(Cl)c2)CO1	-0.022	-5.2*	-1.5	-0.15
CC(C)N(C(=O)CSc1nnnn1C1CCCC1)C(C)C	0.034	-3.7*	-0.15	0.8
O=C(Nc1ccc(S(=O)(=O)Nc2ccccc2)cc1)C1COc2ccccc2O1 (centres undefined)	·	-3.8*	·	0.02
Cc1csc(NC(CO)c2nc3ccccc3n2CCOCCO)n1 (centres undefined)	·	0.94	·	·
CC(NCc1ccc(N(C)C)cc1)C1CC2CCC1C2 (centres undefined)	·	1.1	·	0.88
Cc1ccc2c(c1)c(C)c(C)n2CC(O)Cn1nnc2ccccc21 (centres undefined)	-0.073	-4.7*	0.31	0.47
C[C@]12C(=O)N(c3ccc(Cl)cc3)C(=O)N1[C@@H]1c3ccccc3OC[C@@H]1[C@H]2c1ccccc1	·	-1.4	·	·
Fc1ccc(CNC(=S)Nc2ccc(Cl)cc2)cc1	·	-4.3*	·	0.09
O=C(Nc1nc(-c2ccccc2)cs1)C1COc2ccccc2O1 (centres undefined)	·	-1.9	·	-0.47
CCOC(=O)Cc1csc(NC(=O)c2ccc(Br)s2)n1	2.1	-1.6	-0.99	·
O=C(CSCc1ccccc1)NCc1ccc2c(c1)OCO2	·	0.38	·	-0.03
CCCN(CCC)C(=O)CC(c1ccccc1)c1ccc(C)cc1O (centres undefined)	·	-5.7*	·	-2.3
CCN(CC)S(=O)(=O)c1cccc(C(=O)Nc2nc3cc4c(cc3s2)OCCO4)c1	0.59	-0.22	-0.45	-3.5*
COc1ccc(C(=O)NC(C)(C)C)cc1S(=O)(=O)N1CCCC1	·	1.3	·	-0.04
O=C(c1cc2sccc2n1Cc1ccccc1)N1CCCc2ccccc21	·	-6.8*	·	-2.1
O=C(c1ccc(N2CCCCC2)c([N+](=O)[O-])c1)N(Cc1ccccc1)c1ccccn1	·	-4.5*	·	-1.5
Cc1cc(C(=O)CSc2nc3ccccc3o2)c(C)n1CC1CCCO1 (centres undefined)	·	-0.58	·	0.31
CC(C)(C)n1nnnc1CN(Cc1ccc(F)cc1)Cc1ccco1	·	-4.7*	·	-0.62
CN=C1CC(SC)=C1c1ccc(C)cc1	·	-0.91	·	0.79
CCOC(=O)N1CCC2(CC1)C(C#N)=C(N)OC1=C2C(=O)CC(C)C1 (centres undefined)	·	1.3	·	-0.26
COc1ccccc1OCC(=O)N(Cc1nc(-c2ccc(Cl)cc2)no1)C(C)C	-0.17	-5*	-0.64	·
Cc1ccc(C)c(NC(=O)CSc2nnc(-c3ccccc3C)o2)c1	0.036	-5.5*	0.22	0.48
Nc1ccc(C2(c3ccc(N)cc3)C(=O)Nc3ccccc32)cc1	·	0.22	·	-0.03
SMILES	M1 ag	Cav32 inh	M1 antag	PTK2B oligo ant
Cc1ccc([N+](=O)[O-])cc1NC(=O)CCCOc1ccccc1	·	-1.9	·	0.64
O=C(/C=C/c1ccc(Cl)cc1)N1CCN(c2ncccn2)CC1	·	-0.23	·	·
CCCn1c(=O)c(C(=O)Nc2ccccc2C(=O)OCC)c(O)c2ccccc21	-0.31	0.043	0.12	-1.5
Cc1ccc(CN2C(=O)CCSc3ccc(Cl)cc32)cc1	·	-4.9*	·	-1.5
CCOC(=O)c1cccc(NC(=O)c2cccnc2)c1	0.6	0.29	0.12	-0.44
Cc1cccc(C(=O)NNC(=O)C2CCCO2)c1 (centres undefined)	·	0.078	·	0
O=C(Cn1nnc(-c2cccs2)n1)N1c2ccccc2Sc2ccc(C(F)(F)F)cc21	·	-5.4*	·	-0.31
COc1ccc(-c2cnc(SCC(=O)Nc3ccc4c(c3)OCO4)n2Cc2ccco2)cc1	-1.3	-4.1*	-0.15	-2.1
Cc1nn(C(C)(C)C)c(OC(=O)c2cccs2)c1Sc1ccccc1	·	-5.2*	·	-2
COc1ccc(-c2cc(C(=O)Nc3c(C)nn(Cc4ccccc4)c3C)no2)cc1	0.38	-1.3	-0.23	1.1
O=C(CN1C(=O)c2ccccc2C1=O)OC(C(=O)c1ccc(Cl)cc1)c1ccccc1 (centres undefined)	·	-2.7	·	0.21
CCCCCCSc1nnc(-c2cnn(-c3ccccc3)c2-n2cccc2)n1C	·	-8.9*	·	-1.6
CCn1c(CNC(=O)Cc2ccc(OC)cc2)nnc1SCC(=O)NC1CCCCC1	·	0.63	·	1.5
CCc1cc2ccc(C)cc2nc1SCC(=O)N1CCN(C(=O)c2ccco2)CC1	-0.086	-5.1*	-1.5	0.45
CC(C)(C)NCC(O)COc1c(F)cc(Br)cc1F (centres undefined)	·	0.16	·	-0.52
Cc1ccc(C)c(N2CCN(C(=O)Cn3c(=O)[nH]c4ccsc4c3=O)CC2)c1	·	-1.5	·	-1.5
CCOC(=O)C1=C(C)N(c2ccccc2)C(=O)/C1=C\c1cccs1	·	·	·	0.42
